Results filed as inconclusive are left out. Active and inactive are the calls of the source. Calls come from the whole dose curve; as a rule, active = well fitted cell-killing curve with a large enough effect; inconclusive = small, poorly fitted or top-dose-only effect, or effect the other way; inactive = no such curve, though single readings can be large or run the other way.

Assay [1] in a line: Quantitative High-Throughput drug screen in 47 multiple myeloma cell lines against the NCATS MIPE library collection: XG6_PLB cell viability assay (AID 1919865). Note: nearly all actives have a fitted effect of over 40% in size. In outline: (§1)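 qHTS format: cells plated (500/well), pin-dosed with MIPE 4.0 compounds, kept 48 h at 37 °C. Readout was CellTiter-Glo luminescence, median RLU.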
Assay [2] in a line: Quantitative High-Throughput drug screen in 47 multiple myeloma cell lines against the NCATS MIPE library collection: VP6_DJ cell viability assay (AID 1919867). Note: nearly all actives have a fitted effect of over 40% in size. In outline: as §1
Assay [3] can be described thus: Quantitative High-Throughput drug screen in 47 multiple myeloma cell lines against the NCATS MIPE library collection: PE2_PLB cell viability assay (AID 1919869). Note: nearly all actives have a fitted effect of over 35% in size. The method in brief: as §1
Assay [4] in a line: Quantitative High-Throughput drug screen in 47 multiple myeloma cell lines against the NCATS MIPE library collection: PCM6_Riken cell viability assay (AID 1919870). Note: nearly all actives have a fitted effect of over 30% in size. In outline: as §1
Assay [5] is described as follows: Quantitative High-Throughput drug screen in 47 multiple myeloma cell lines against the NCATS MIPE library collection: RPMI8226_ATCC cell viability assay (AID 1919871). Note: nearly all actives have a fitted effect of over 30% in size. The method in brief: as §1
A short description of assay [6]: Quantitative High-Throughput drug screen in 47 multiple myeloma cell lines against the NCATS MIPE library collection: KMS11_JCRBsus cell viability assay (AID 1919873). Note: nearly all actives have a fitted effect of over 50% in size. In outline:
as §1

Assay [7] in a line: Quantitative High-Throughput drug screen in 47 multiple myeloma cell lines against the NCATS MIPE library collection: KMS28BM_JCRB cell viability assay (AID 1919874). Note: nearly all actives have a fitted effect of over 35% in size. In outline: as §1
Assay [8] in a line: Quantitative High-Throughput drug screen in 47 multiple myeloma cell lines against the NCATS MIPE library collection: OPM2_DSMZ cell viability assay (AID 1919872). Note: nearly all actives have a fitted effect of over 30% in size. In outline:
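CellTiter-Glo luminescence (ATP) after 48 h compound exposure, 37C/5% CO2; 500 cells/well; MIPE 4.0 approved/investigational drugs pinned in; DMSO = 100%, media only = 0% viability.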

The nature of assay [9]: Quantitative High-Throughput drug screen in 47 multiple myeloma cell lines against the NCATS MIPE library collection: UTMC2_PLB cell viability assay (AID 1919868). Note: nearly all actives have a fitted effect of over 55% in size. The following applies: CellTiter-Glo ATP luminescence, 48 h; viability (% of DMSO control): at 45.8 µM (top of the series) unless noted. In outline: as §1
(In general: ATP-based viability assays read luminescence as a measure of living cells.)
Potency is the fitted concentration of half-maximal effect.

On to `CCN(CC)CCNC(=O)c1ccc2nc(-c3ccccc3)c(-c3ccc(CN4CCC(n5c(=O)[nH]c6ccccc65)CC4)cc3)nc2c1`, for which the Potency was 296 nM (active) in assay [1]; 372 nM (active) in assay [2]; 1050 nM (active) in assay [3]; 332 nM (active) in [4]; 20900 nM (active) in assay [5]; 2350 nM (active) in assay [6]. For the same molecule, the Potency in assay [7] is 16600 nM (active).
With `Cc1ccc(CN2CCNCC2)cc1NC(=O)CNc1ccc(F)c(F)c1`, the Potency entry in assay [1], in assay [3], in [4], in assay [5] and in assay [8] was “inactive” in each case.
On to `Cc1cn2c(-c3cn[nH]c3)cnc2c(Nc2ccc(C(=O)N3CCNCC3)cc2F)n1`, for which the Potency in assay [1] is 2960 nM (active); in [2], 8330 nM (active); in assay [3], 20900 nM (active); in assay [4] it was 18700 nM (active); in assay [8], 23500 nM (active); in assay [6], 8330 nM (active). The Potency in assay [7] is 8330 nM (active).
Turning to `Cn1cncc1[C@@](N)(c1ccc(Cl)cc1)c1ccc2c(c1)c(-c1cccc(Cl)c1)cc(=O)n2C`, the Potency in [1] is 1870 nM (active); in [2], 14800 nM (active); in assay [3] it was 16600 nM (active); in assay [4] it was 20900 nM (active); in [5] it was 5260 nM (active); in assay [8], 11800 nM (active). Further, the Potency in assay [7] was 20900 nM (active).
In the case of `COc1ccc(C(=O)CC2(O)C(=O)Nc3c(Cl)ccc(Cl)c32)cc1` (configuration not stated), the Potency in assay [3] was 4180 nM (active); in [5], 2640 nM (active); in assay [8], 9350 nM (active); in assay [6] it was 1320 nM (active).
Regarding `CCn1nnc2c(N3CCOCC3)nc(-c3ccc(NC(=O)Nc4ccc(C(=O)N5CCN(C)CC5)cc4)cc3)nc21`, the Potency in assay [9] was 5.3 nM (active); in assay [4], 33.2 nM (active); in [5], 52.6 nM (active); in assay [8], 93.5 nM (active); in [6], 23.5 nM (active); in [7], 4.2 nM (active).
Regarding `CCC1=C[C@@H]2CN(C1)Cc1c([nH]c3ccccc13)[C@@](C(=O)OC)(c1cc3c(cc1OC)N(C)[C@@H]1[C@@](O)(C(=O)OC)[C@H](OC(C)=O)[C@]4(CC)C=CCN5CC[C@]31[C@@H]54)C2`, the Potency was 26.4 nM (active) in assay [3]; 118 nM (active) in assay [5]; 16.6 nM (active) in [8]; 8.3 nM (active) in assay [6]; 4.7 nM (active) in [7].
In the case of `Cn1c(=O)n(-c2ccc(C(C)(C)C#N)cc2)c2c3cc(-c4cnc5ccccc5c4)ccc3ncc21`, the Potency in [9] is 9.3 nM (active); in assay [5] it was 10.5 nM (active); in assay [8], 74.3 nM (active); in [7] it was 20.9 nM (active).
As for `COC(=O)C[C@](O)(CCCC(C)(C)O)C(=O)O[C@@H]1C(OC)=C[C@]23CCCN2CCc2cc4c(cc2[C@H]13)OCO4`, the Potency in assay [3] is 20900 nM (active); in assay [7] it was 10500 nM (active). Also, the Potency result in [5] and in assay [8] was “inactive” each time.
In the case of `Clc1cccc(-n2nnnc2NCc2ccccc2Oc2ccccn2)c1Cl`, the Potency entry in assay [4], in [8], in assay [6] and in assay [7] was “inactive” throughout.
On to `Nc1ccn([C@@H]2CS[C@H](CO)O2)c(=O)n1`, for which the Potency entry in [5], in assay [8] and in assay [7] was “inactive” throughout.
Regarding `NC(=O)c1cccc2cn(-c3ccc([C@@H]4CCCNC4)cc3)nc12`, the Potency in assay [2] is 18700 nM (active). Moreover, the Potency result in [4], in assay [5], in [8], in assay [6] and in assay [7] was “inactive” in each case.
Turning to `CCN1CCN(Cc2ccc(-c3cc4c(N[C@H](C)c5ccccc5)ncnc4[nH]3)cc2)CC1`, the Potency was 1660 nM (active) in assay [4], 3720 nM (active) in [6] and 2960 nM (active) in assay [7].
With `CC(C)(C)c1cc(C(C)(C)C)c(NC(=O)c2c[nH]c3ccccc3c2=O)cc1O`, the Potency entry in assay [9], in assay [3], in [4], in assay [5], in [8] and in assay [6] was “inactive” each time. The Potency result in assay [7] is “inactive”.
On to `CCCCCCCCCC(=O)N[C@@H](Cc1c[nH]c2ccccc12)C(=O)N[C@H](CC(N)=O)C(=O)N[C@@H](CC(=O)O)C(=O)N[C@@H]1C(=O)NCC(=O)N[C@@H](CCCN)C(=O)N[C@@H](CC(=O)O)C(=O)N[C@H](C)C(=O)N[C@@H](CC(=O)O)C(=O)NCC(=O)N[C@H](CO)C(=O)N[C@@H]([C@@H](C)CC(=O)O)C(=O)N[C@@H](CC(=O)c2ccccc2N)C(=O)O[C@@H]1C`, for which the Potency result in assay [3], in assay [4], in [5], in assay [8] and in assay [7] was “inactive” throughout.
Regarding `CN1CC[C@@H](c2c(O)cc(O)c3c(=O)cc(-c4ccccc4Cl)oc23)[C@@H](O)C1`, the Potency in [2] was 52.6 nM (active); in [3], 66.2 nM (active); in assay [4], 83.3 nM (active); in assay [5] it was 235 nM (active); in assay [8] it was 118 nM (active); in [6], 66.2 nM (active). In [7], the Potency is 93.5 nM (active).
As for `C=CC(=O)N1CCC[C@@H](n2nc(-c3ccc(Oc4ccccc4)cc3)c3c(N)ncnc32)C1`, in [5], the Potency was 20900 nM (active).
As for `CN(C)c1nc(Cc2ccc(NC(=O)c3ccc4ccccc4c3)cc2)nc(Cl)c1CC(=O)O`, the Potency entry in assay [3], in assay [4], in assay [5], in [8] and in assay [7] was “inactive” throughout.
Regarding `O=C(Cc1ccc(-c2ccc(OCCN3CCOCC3)cc2)cn1)NCc1ccccc1`, the Potency in assay [2] was 26.4 nM (active); in assay [9], 33.2 nM (active); in assay [4] it was 26.4 nM (active); in [5], 148 nM (active); in [8] it was 37.2 nM (active); in assay [7], 14.8 nM (active).
As to `CCOC(=O)C1=C(C)NC2=C(C(=O)CC(C)(C)C2)C1c1ccc(-c2ccccc2)cc1` (configuration not stated), the Potency in [9] was 18700 nM (active); in assay [3], 20900 nM (active); in assay [4], 20900 nM (active); in assay [5] it was 23500 nM (active); in assay [6] it was 18700 nM (active).
For the molecule `Nc1nc(-c2nn(Cc3ccccc3F)c3ncccc23)nc(N)c1N1CCOCC1`, the Potency result in [8] and in assay [7] was “inactive” in each case.
As for `Cc1coc2c1C(=O)C(=O)c1c-2ccc2c1CCCC2(C)C`, the Potency in assay [2] is 20900 nM (active); in [5], 2090 nM (active); in [8], 16600 nM (active). Moreover, the Potency entry in assay [7] was “inactive”.
For the molecule `CCCCCN(CCC12CC3CC(CC(C3)C1)C2)C(=O)NCCCc1ccncc1`, the Potency in assay [9] is 18700 nM (active); in assay [5] it was 20900 nM (active); in [6], 16600 nM (active); in [7], 8330 nM (active). For the same molecule, the Potency result in assay [8] was “inactive”.
